Results reported in the supplement of paper PMC12282887.
± gives the standard deviation of the averaged measurements.

Assays:
Experiment in all cases: promoter activity interaction Z-score (Lux/OD deviation from empty-vector control); higher = stronger promoter induction by the compound
[1] = system: E. coli BW25113 acrABp lux reporter
Method in brief: (§1)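 Low-copy luxCDABE promoter reporters were carried by E. coli BW25113, either wild type or lacking one of three genes, grown in 40 µl LB Lennox in 384-well plates at 37°C. Each compound was run at four 1:2 dilutions in biological duplicates, with OD600 and luminescence read every 30 min for 12 h. Integration used 0–8 h for wild type and 1–9 h for deletion strains, and wells under 10% of the median growth value were removed. Luminescence normalised to growth was fitted against a control, and the Z-transformed residual is the score.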

[2] = system: E. coli BW25113 marRABp lux reporter
Method in brief: as §1

[3] = system: E. coli BW25113 micFp lux reporter
Method in brief: as §1

[4] = system: E. coli BW25113 ompFp lux reporter
Method in brief: as §1

[5] = system: E. coli BW25113 robp lux reporter
Method in brief: as §1

[6] = system: E. coli BW25113 soxSp lux reporter
Method in brief: as §1

[7] = system: E. coli BW25113 tolCp lux reporter
Method in brief: as §1

[8] = 0.073 µg/ml, genetic background: wild type
[9] = 0.073 µg/ml, genetic background: ΔmarA
[10] = 0.073 µg/ml, genetic background: Δrob
[11] = 0.073 µg/ml, genetic background: ΔsoxS
[12] = 0.15 µg/ml, genetic background: wild type
[13] = 0.15 µg/ml, genetic background: ΔmarA
[14] = 0.15 µg/ml, genetic background: Δrob
[15] = 0.15 µg/ml, genetic background: ΔsoxS
[16] = 0.29 µg/ml, genetic background: wild type
[17] = 0.29 µg/ml, genetic background: ΔmarA
[18] = 0.29 µg/ml, genetic background: Δrob
[19] = 0.29 µg/ml, genetic background: ΔsoxS
[20] = 0.58 µg/ml, genetic background: wild type
[21] = 0.58 µg/ml, genetic background: ΔmarA
[22] = 0.58 µg/ml, genetic background: Δrob
[23] = 0.58 µg/ml, genetic background: ΔsoxS

## COc1cc(Cc2cnc(N)nc2N)cc(OC)c1OC [Trimethoprim]
[1]; [8]
  promoter activity interaction Z-score: 0.0131 ± 0.34
[1]; [9]
  promoter activity interaction Z-score: -0.307 ± 0.0077
[1]; [10]
  promoter activity interaction Z-score: -0.0611 ± 0.045
[1]; [11]
  promoter activity interaction Z-score: -0.429 ± 0.0073
[1]; [12]
  promoter activity interaction Z-score: 0.297 ± 0.54
[1]; [13]
  promoter activity interaction Z-score: 1.43 ± 0.76
[1]; [14]
  promoter activity interaction Z-score: 0.162 ± 0.041
[1]; [15]
  promoter activity interaction Z-score: -0.000323 ± 0.14
[1]; [16]
  promoter activity interaction Z-score: 0.6 ± 0.73
[1]; [17]
  promoter activity interaction Z-score: -0.763 ± 0.81
[1]; [18]
  promoter activity interaction Z-score: 0.526 ± 0.19
[1]; [19]
  promoter activity interaction Z-score: 0.701 ± 0.81
[1]; [20]
  promoter activity interaction Z-score: 0.577 ± 0.46
[1]; [21]
  promoter activity interaction Z-score: -0.476 ± 0.038
[1]; [22]
  promoter activity interaction Z-score: 1.39 ± 0.35
[1]; [23]
  promoter activity interaction Z-score: 0.448 ± 0.78
[2]; [8]
  promoter activity interaction Z-score: -0.00717 ± 0.14
[2]; [9]
  promoter activity interaction Z-score: 0.354 ± 0.26
[2]; [10]
  promoter activity interaction Z-score: 0.118 ± 0.14
[2]; [11]
  promoter activity interaction Z-score: 0.299 ± 0.38
[2]; [12]
  promoter activity interaction Z-score: 1.11 ± 0.81
[2]; [13]
  promoter activity interaction Z-score: 1.71 ± 0.26
[2]; [14]
  promoter activity interaction Z-score: 0.43 ± 0.16
[2]; [15]
  promoter activity interaction Z-score: 0.811 ± 0.45
[2]; [16]
  promoter activity interaction Z-score: 0.921 ± 0.63
[2]; [17]
  promoter activity interaction Z-score: 1.36 ± 0.27
[2]; [18]
  promoter activity interaction Z-score: 0.367 ± 0.12
[2]; [19]
  promoter activity interaction Z-score: 0.729 ± 0.19
[2]; [20]
  promoter activity interaction Z-score: 0.146 ± 0.067
[2]; [21]
  promoter activity interaction Z-score: 0.423 ± 0.12
[2]; [22]
  promoter activity interaction Z-score: 0.143 ± 0.17
[2]; [23]
  promoter activity interaction Z-score: 0.484 ± 0.068
[3]; [8]
  promoter activity interaction Z-score: 0.711 ± 0.12
[3]; [9]
  promoter activity interaction Z-score: 0.728 ± 0.027
[3]; [10]
  promoter activity interaction Z-score: 0.665 ± 0.28
[3]; [11]
  promoter activity interaction Z-score: 0.533 ± 0.23
[3]; [12]
  promoter activity interaction Z-score: 1.86 ± 0.14
[3]; [13]
  promoter activity interaction Z-score: 1.1 ± 0.14
[3]; [14]
  promoter activity interaction Z-score: 1.29 ± 0.44
[3]; [15]
  promoter activity interaction Z-score: 0.842 ± 0.36
[3]; [16]
  promoter activity interaction Z-score: 2.75 ± 0.96
[3]; [17]
  promoter activity interaction Z-score: 1.9 ± 0.074
[3]; [18]
  promoter activity interaction Z-score: 2.28 ± 0.79
[3]; [19]
  promoter activity interaction Z-score: 1.33 ± 0.41
[3]; [20]
  promoter activity interaction Z-score: 0.997 ± 0.95
[3]; [21]
  promoter activity interaction Z-score: 0.388 ± 0.61
[3]; [22]
  promoter activity interaction Z-score: 1.15 ± 0.38
[3]; [23]
  promoter activity interaction Z-score: 0.825 ± 0.16
[4]; [8]
  promoter activity interaction Z-score: -0.322 ± 0.3
[4]; [9]
  promoter activity interaction Z-score: -1.17 ± 0.5
[4]; [10]
  promoter activity interaction Z-score: -0.297 ± 0.54
[4]; [11]
  promoter activity interaction Z-score: -0.129 ± 0.65
[4]; [12]
  promoter activity interaction Z-score: 0.109 ± 0.39
[4]; [13]
  promoter activity interaction Z-score: -0.477 ± 0.78
[4]; [14]
  promoter activity interaction Z-score: 0.244 ± 0.7
[4]; [15]
  promoter activity interaction Z-score: 0.51 ± 0.81
[4]; [16]
  promoter activity interaction Z-score: 0.0831 ± 0.67
[4]; [17]
  promoter activity interaction Z-score: -1.9 ± 0.61
[4]; [18]
  promoter activity interaction Z-score: -0.0302 ± 1
[4]; [19]
  promoter activity interaction Z-score: 0.395 ± 1.3
[4]; [20]
  promoter activity interaction Z-score: -0.896 ± 0.32
[4]; [21]
  promoter activity interaction Z-score: -0.897 ± 0.46
[4]; [22]
  promoter activity interaction Z-score: 0.0886 ± 0.83
[4]; [23]
  promoter activity interaction Z-score: -1.15 ± 0.39
[5]; [8]
  promoter activity interaction Z-score: 0.791 ± 0.3
[5]; [9]
  promoter activity interaction Z-score: 0.875 ± 0.23
[5]; [10]
  promoter activity interaction Z-score: 2.11 ± 0.058
[5]; [11]
  promoter activity interaction Z-score: 0.238 ± 1.1
[5]; [12]
  promoter activity interaction Z-score: 3.64 ± 0.82
[5]; [13]
  promoter activity interaction Z-score: 3.37 ± 0.44
[5]; [14]
  promoter activity interaction Z-score: 4.81 ± 0.7
[5]; [15]
  promoter activity interaction Z-score: 2.16 ± 0.27
[5]; [16]
  promoter activity interaction Z-score: 7.43 ± 2.3
[5]; [17]
  promoter activity interaction Z-score: 5.16 ± 0.16
[5]; [18]
  promoter activity interaction Z-score: 8.88 ± 0.31
[5]; [19]
  promoter activity interaction Z-score: 5.55 ± 0.44
[5]; [20]
  promoter activity interaction Z-score: 3.89 ± 0.063
[5]; [21]
  promoter activity interaction Z-score: 4.6 ± 5.3
[5]; [22]
  promoter activity interaction Z-score: 3.21 ± 0.23
[5]; [23]
  promoter activity interaction Z-score: 2.01 ± 1.6
[6]; [8]
  promoter activity interaction Z-score: -0.0844 ± 0.22
[6]; [9]
  promoter activity interaction Z-score: 0.118 ± 0.2
[6]; [10]
  promoter activity interaction Z-score: 0.163 ± 0.18
[6]; [11]
  promoter activity interaction Z-score: -0.116 ± 0.24
[6]; [12]
  promoter activity interaction Z-score: 0.261 ± 0.11
[6]; [13]
  promoter activity interaction Z-score: 0.204 ± 0.1
[6]; [14]
  promoter activity interaction Z-score: 0.486 ± 0.39
[6]; [15]
  promoter activity interaction Z-score: 0.169 ± 0.29
[6]; [16]
  promoter activity interaction Z-score: 0.521 ± 0.032
[6]; [17]
  promoter activity interaction Z-score: 0.796 ± 0.022
[6]; [18]
  promoter activity interaction Z-score: 0.986 ± 0.72
[6]; [19]
  promoter activity interaction Z-score: 0.663 ± 0.23
[6]; [20]
  promoter activity interaction Z-score: 1.34 ± 0.14
[6]; [21]
  promoter activity interaction Z-score: 2.96 ± 0.38
[6]; [22]
  promoter activity interaction Z-score: 2.69 ± 1.1
[6]; [23]
  promoter activity interaction Z-score: -0.0409 ± 0.74
[7]; [8]
  promoter activity interaction Z-score: 0.67 ± 0.48
[7]; [9]
  promoter activity interaction Z-score: -0.632 ± 0.36
[7]; [10]
  promoter activity interaction Z-score: -0.116 ± 0.95
[7]; [11]
  promoter activity interaction Z-score: -0.559 ± 0.21
[7]; [12]
  promoter activity interaction Z-score: 0.553 ± 0.46
[7]; [13]
  promoter activity interaction Z-score: -0.336 ± 0.28
[7]; [14]
  promoter activity interaction Z-score: 0.749 ± 0.87
[7]; [15]
  promoter activity interaction Z-score: 2.3 ± 2.1
[7]; [16]
  promoter activity interaction Z-score: 1.84 ± 0.19
[7]; [17]
  promoter activity interaction Z-score: 2.71 ± 0.84
[7]; [18]
  promoter activity interaction Z-score: 1.92 ± 0.38
[7]; [19]
  promoter activity interaction Z-score: 2.4 ± 1.6
[7]; [20]
  promoter activity interaction Z-score: 1.85 ± 0.094
[7]; [21]
  promoter activity interaction Z-score: 0.798 ± 2
[7]; [22]
  promoter activity interaction Z-score: 1.4 ± 0.83
[7]; [23]
  promoter activity interaction Z-score: 0.494 ± 0.71
